Screens as filed in PubChem.
Sm TGR block – blocks Schistosoma mansoni thioredoxin glutathione reductase; AID 485364; 3% of 360,000 active; Potency, µM (titrated, usually from 114 µM), for the others: top-dose activity change, negative = inhibition, usual class: inhibitors; Q962Y6; purified TGR, DTNB reduction, TNB absorbance 405 nm; further: potency means the concentration at half of the fitted maximal effect; nearly all actives have a fitted effect of over 60% in size
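Kinetic colorimetric format: TGR-catalysed, NADPH-driven DTNB reduction monitored via TNB absorbance. Enzyme dispensed at 20 nM; compound exposure 15 min at room temperature before reaction start.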
HCMV antiviral – human cytomegalovirus inhibition | 4.5% of 410,000 active | activity change, negative = inhibition, % at 57.5 µM | HFF cells, HCMV-luciferase reporter, 72 h; active compounds read low | AID 1259415; in the data active means activity change below about -60%; inconclusive means no clear call, values can overlap the other calls; inactive means above about -39%
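Inhibition of viral replication was scored as loss of reporter luminescence in HFFs infected with HCMV-luciferase (MOI 1 PFU/cell) for 72 h; compounds tested at 2 doses, normalized to buffer and Salinomycin controls.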
Tb PYK inh – inhibitors of Trypanosoma brucei pyruvate kinase; Q57TT1; TbPYK enzyme, Kinase-Glo Plus ATP luminescence, 45 min; Potency, µM (series often up to 76.8 µM), inactives show at the top dose activity, negative = inhibition, actives largely listed as inhibitors; 0.12% of 410,000 active; AID 624173; further: potency means the concentration at half of the fitted maximal effect; nearly all actives have a fitted effect of over 50% in size
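Enzyme and substrate buffer are dispensed first and compound is pin-transferred. ADP at 130 uM final then starts the reaction, which runs 45 min at room temperature. Detection reagent is added for 10 min before luminescence is imaged.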
FMDV inh – antivirals against foot and mouth disease virus; FMDV antiviral cell-based qHTS; Potency, µM (doses to about 57.9 µM), without a hit: at the top dose activity change, negative = inhibition, actives largely listed as inhibitors; 1.2% of 410,000 active; calls by dose curve; tested in HEK293T cells; further: read-out not given here; potency means the concentration at half of the fitted maximal effect; nearly all actives have a fitted effect of over 45% in size
RE007 growth inh – less growth of the S. pombe RE007 Vpr strain. S. pombe RE007 Vpr strain, BacTiter-Glo ATP luminescence, 24 h. Potency, µM (top dose mostly 92.2 µM), without a hit: top-dose activity change, negative = less growth, usual class: inhibitors. 0.21% of 360,000 active. AID 651644; active means well fitted falling curve with a large enough effect; inconclusive means small, poorly fitted or top-dose-only effect; inactive means no such curve, though single readings can be large or run the other way; further: potency means the concentration at half of the fitted maximal effect; nearly all actives have a fitted effect of over 50% in size
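Fission yeast strain RE007, carrying one chromosomally integrated HIV-1 vpr copy, was seeded at OD 0.01 in PMG+AL medium with 23 nL pinned compound. After 24 h at 30 °C and 99% humidity, viability was read by BacTiter-Glo luminescence.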
FBPA Giardia inh – Giardia lamblia aldolase inhibition; purified Giardia FBPA; 0.71% of 290,000 active; A8B2U2; Potency, µM (titrated, usually from 59.6 µM), for the others: at the highest dose activity, negative = inhibition, most hits filed as inhibitors; further: potency means the concentration at half of the fitted maximal effect; nearly all actives have a fitted effect of over 55% in size
Target sequence (A8B2U2 whole entry, looked up): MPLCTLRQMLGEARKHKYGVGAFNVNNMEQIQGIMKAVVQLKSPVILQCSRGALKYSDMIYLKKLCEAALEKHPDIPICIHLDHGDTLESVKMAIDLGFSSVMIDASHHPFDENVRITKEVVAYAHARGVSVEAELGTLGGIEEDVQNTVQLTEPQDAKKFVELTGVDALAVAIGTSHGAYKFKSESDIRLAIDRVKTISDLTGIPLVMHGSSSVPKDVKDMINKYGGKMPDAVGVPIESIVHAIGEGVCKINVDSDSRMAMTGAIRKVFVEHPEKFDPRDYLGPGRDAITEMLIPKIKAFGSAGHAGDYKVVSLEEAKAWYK
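40 nM FBPA preincubated 10 min at RT with compound (up to 57.5 uM final), then substrate plus GAPDH/TPI/NAD/arsenate coupling and diaphorase/resazurin added. Fluorescence read after 20 min at RT, 525/598 nm.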
* hit, by the source's call; ? = inconclusive; · = not tested or not shown; ! = not confirmed by another sample; [ ] = dose if it differs, or a comment. Rows were chosen to be rich in hits. Some 7.7% of all compounds tested hit in one or more screens of this group. Unless noted, the call rests on the fitted dose curve; in most records, active means well fitted curve in the direction sought with a large enough effect; inconclusive means small, poorly fitted or top-dose-only effect, or another doubt; inactive means no such curve, though single readings can be large; an effect the other way counts as inactive or inconclusive. On the % scale 0 is the no-effect control and ±100 the full control effect.

SMILES | Sm TGR block | HCMV antiviral | Tb PYK inh | FMDV inh | RE007 growth inh | FBPA Giardia inh
NC1CCCCC1N (stereo not given) | · | · | · | · | · | 0%
COc1cccc(OCc2nn[nH]n2)c1 | -14% | 4 | -2% | -4% | 4% | ?
CC(C)C[C@H](NC(=O)c1nc[nH]c1C(=O)N[C@@H](CC(C)C)C(=O)OC(C)(C)C)C(=O)OC(C)(C)C | -11% | -23 | -1% | 40µM* | 15% | -23%
COc1cc2c(cc1NC(=S)NC(=O)/C=C/c1ccco1)oc1ccccc12 | -11% | 41 | -18% | -20% | -10% | -1%
COc1ccc(Nc2ncc(C(=O)N3CCC4(CC3)OCCO4)c3ccccc23)cc1 | -16% | -76* | -8% | -14% | 10% | -16%
COc1ccc(NC(=O)CSc2nc3c(oc4ccccc43)c(=O)n2Cc2ccco2)cc1Cl | 2% | -98* | 9% | 7% | · | ·
N/C(Cc1ccc([N+](=O)[O-])cc1)=N\OC(=O)COc1ccccc1Cl | -10% | -102* | -24% | 20% | 6% | 4%
Cc1cc(O)cc(O)c1/C=N/NC(=O)c1ccc2c(c1)OCCO2 | · | -100* | 5% | -16% | -4% | ·
O=C(CN1CCN(C(=O)CNC(=O)c2ccc(-c3ccccc3)cc2)CC1)Nc1ccccc1Cl | · | ? | -9% | 28µM* | -10% | ·
CCCN(CCC)CC(O)Cn1cc(/C=C/C(=O)c2ccccc2)c2ccccc21 (stereo not given) | -15% | -27 | 2% | -19% | -8% | -5%
Oc1ccc(C=NNC(=S)Nc2cccnc2)nc1 | · | -69* | ? | 27% | ? | ·
CC(=C/C(=O)O)/C=C/c1ccco1 | 7.9µM* | 7 | ? | ? | -4% | -14%
O=C(CNc1cccc(S(=O)(=O)N2CCCCC2)c1)Nc1cccc(F)c1 | -3% | ? | -1% | 0% | 5% | ·
COc1cc2ccccc2cc1C(=O)NNC(=O)c1ccccc1O | 0% | -91* | · | · | · | ·
O=C(O)c1cccc2c1C(=O)c1ccccc1C2=O | -7% | -39 | 3% | -14% | -3% | -5%
CCn1c2ccc(Cl)cc2c2nc3ccccc3nc21 | 28µM* | -3 | -9% | -21% | -11% | -8%
Cc1ccc(S(=O)(=O)CCC(=O)Nc2sccc2C#N)cc1 | 45µM* | -36 | -1% | -7% | 2% | ·
COc1ccc(CNS(=O)(=O)CCNC(=O)c2ccc(OC)cc2)cc1 | 2% | -1 | -2% | -4% | 11% | ·
O=C(CSc1nc(C2CCCCC2)nc2ccccc12)NCc1ccco1 | · | -102* | 0% | ? | 6% | 11%
CCOC(=O)N1CCN(C(=O)c2ccc3ccccc3c2)CC1 | -1% | -24 | 3% | 12% | 5% | 11%
CN1C(=O)c2cccc3c(Cl)ccc(c23)C1=O | -24% | -36 | 8% | · | -11% | 7%
Cc1cccc2cc(-c3nc4ccc(C(=O)O)cc4[nH]3)c(=O)oc12 | 14% | · | -10% | 7.9µM* | -12% | ?
COC(=O)c1ccc(CN(Cc2ccc(OC)c(OC)c2)S(=O)(=O)c2ccc(F)c(C(=O)Nc3cc(C)ccc3C)c2)cc1 | -1% | -26 | 5% | -3% | · | ·
CCOC(=O)C1=C(C)N=c2s/c(=C3\C(=O)Nc4ccccc43)c(=O)n2C1c1ccc2c(c1)OCO2 (stereo not given) | 4µM* | 10 | -16% | 19% | 13% | -17%
OC(COCc1ccccc1)Cn1cnc2ccccc21 (stereo not given) | -10% | -22 | -6% | 7% | 5% | -2%
SMILES | Sm TGR block | HCMV antiviral | Tb PYK inh | FMDV inh | RE007 growth inh | FBPA Giardia inh
O=c1cc(O)n(C2CCCCCC2)c(=O)[nH]1 | ? | 25 | -3% | -24% | 17% | -10%
Cc1c(N)nc([C@H](CC(N)=O)NC[C@H](N)C(N)=O)nc1C(=O)N[C@H](C(=O)N[C@H](C)[C@@H](O)[C@H](C)C(=O)N[C@H](C(=O)NCCc1nc(-c2nc(C(=O)NCCCCN=C(N)N)cs2)cs1)[C@@H](C)O)[C@@H](O[C@@H]1O[C@@H](CO)[C@@H](O)[C@H](O)[C@@H]1O[C@H]1O[C@H](CO)[C@@H](O)[C@H](OC(N)=O)[C@@H]1O)c1cnc[nH]1 | · | · | · | -3% | · | ·
O=C(CCN1C(=O)/C(=C\c2ccccc2)SC1=S)Nc1ccc(C(=O)O)cc1 | 2% | -8 | -7% | -9% | 5% | 3%
CCN(CC)c1ccc(/C=N/N2C(=O)c3ccccc3C2=O)c(O)c1 | 0% | -30 | 3% | 9% | 5% | -30%
COCCN(C(=O)c1csnn1)C(C(=O)NC1CCCCC1)c1ccc(Cl)cc1 (stereo not given) | -11% | -99* | -3% | 12% | 8% | -5%
Cc1cccc(CCNC(=O)C2CCN(S(=O)(=O)c3ccccc3)CC2)c1 | -7% | -68* | 3% | -18% | 9% | 2%
Cc1ccc(-n2c(=O)c3c(cnn3C)n(CC(=O)Nc3c(C)cccc3C)c2=O)cc1 | -12% | 4 | 1% | -7% | · | ·
c1cc2c(cn1)cnc1cscc12 | 1% | -63* | -9% | 13% | 5% | -5%
O=C(Nc1ccc(OC(F)(F)F)cc1)Nc1cccnc1 | 0% | 23 | 2% | 43% | 6% | 1%
COC(=O)CSC1=C(C#N)C(c2ccc(C)cc2)C2=C(CCCC2=O)N1 (stereo not given) | -19% | -11 | -2% | 0% | -3% | -17%
O=C(NCc1ccccn1)c1cnn(-c2nccc(-c3cccs3)n2)c1C1CC1 | · | · | · | -5% | · | ·
CCC(CC)C(=O)N1c2ccc(F)cc2CCC1C (stereo not given) | 0% | -33 | 3% | -13% | 0% | 5%
O=C1C=CC(=O)N1c1ccc2ccccc2c1 | · | 5 | ? | 15% | 2.2µM* | ·
O=C(c1ccc(COc2ccccc2Cl)o1)N1CCN(Cc2ccc3c(c2)OCO3)CC1 | -24% | 1 | 4% | 35µM*! | -11% | -17%
CCOC(=O)C(C)Oc1cccc2c(=O)n(CC(=O)Nc3ccc(OC)cc3)ccc12 (stereo not given) | · | 1 | -5% | -7% | -6% | ·
CCOC(=O)c1c(NC(=O)c2ccc(S(=O)(=O)N3CCC(C)CC3)cc2)sc2c1CCN(C)C2 | -22% | -82* | 2% | -18% | · | ·
COc1ccc(C(=O)Nc2nnc(SCc3cc(=O)c4cc(C)ccc4[nH]3)s2)cc1OC | 3% | 11 | -8% | -21% | · | ·
Cc1ccc(C)c(NC(=O)/C(C#N)=C/c2ccc(C(C)C)cc2)c1 | 3% | -10 | 1% | -36% | · | ·
